This note sets out measurements from PubChem BioAssay AID1851 (National Center for Advancing Translational Sciences (NCATS), 2009).

In all, about 16,000 compounds went through this assay and about 5,100 (32%) were called active. Inconclusive results (about 25%) are left out. Calls come from the whole dose curve; as a rule, active = well fitted curve in the direction sought with a large enough effect; inconclusive = small, poorly fitted or top-dose-only effect, or effect the other way; inactive = no such curve, though single readings can be large or run the other way. This is one part of the list.
% is set by controls: 0 for no effect and ±100 for the full control effect.

For the experiment, the target named is Cytochrome P450 3A4 (Homo sapiens) (UniProt P08684). Nature of the experiment: Cytochrome panel assay with activity outcomes. The conditions noted are these: recombinant CYP, pro-luciferin dealkylation, luminescence, p450-cyp3a4; series mostly up to 57.1 µM; activity, negative = inhibition: at the top concentration.
Chain of Cytochrome P450 3A4 (Homo sapiens) (P08684 whole entry, looked up): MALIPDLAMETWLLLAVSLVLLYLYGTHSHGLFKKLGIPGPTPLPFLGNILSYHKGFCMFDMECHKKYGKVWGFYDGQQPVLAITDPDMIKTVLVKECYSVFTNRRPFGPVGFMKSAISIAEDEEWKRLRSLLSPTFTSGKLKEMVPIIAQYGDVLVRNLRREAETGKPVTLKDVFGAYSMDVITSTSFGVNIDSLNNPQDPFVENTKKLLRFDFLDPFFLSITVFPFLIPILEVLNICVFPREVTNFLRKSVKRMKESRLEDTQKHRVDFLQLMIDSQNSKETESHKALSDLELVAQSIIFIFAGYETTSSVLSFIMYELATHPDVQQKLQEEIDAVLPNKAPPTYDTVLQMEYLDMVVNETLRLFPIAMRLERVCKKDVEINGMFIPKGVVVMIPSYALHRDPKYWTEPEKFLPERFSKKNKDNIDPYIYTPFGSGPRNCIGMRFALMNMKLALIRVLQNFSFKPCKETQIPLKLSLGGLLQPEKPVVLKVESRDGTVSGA
As for `Cc1ccccc1-c1ccc2ncnc(N3CCN(C)CC3)c2c1`, the AC50 is 3.98 µM (active). The same measure, in the same setting: to `CC(c1ccc(Cl)cc1)n1c(-c2ccc3ccccc3n2)n[nH]c1=S` (configuration not stated) belongs 7.94 µM (active).

For the compound `O=C(O)CN(CCOCCOCCN(CC(=O)O)CC(=O)O)CC(=O)O`, the “activity, negative = inhibition” value is 6.56% (inactive). In the case of `CCC/C=C(\CCC)C(NS(=O)(=O)c1ccc(-c2ccccc2)cc1)c1ccc(C(=O)OC)cc1` (configuration not stated), the “activity, negative = inhibition” value was 6.7% (inactive).

For `O=C(NCc1ccc(F)cc1)C(c1ccncc1)N(C(=O)c1csnn1)C1CC1` (configuration not stated), the half-maximal activity concentration (AC50) is 2 µM (active).

Consider `O=c1nc(-c2ccccc2)cn[nH]1`, for which the “activity, negative = inhibition” value is 2.11% (inactive).

For the compound `C[C@H]1[C@@H](O)[C@@H](C)\C=C/C=C\C=C/C=C\C=C/C=C\C=C/[C@@H](O[C@H]2O[C@@H](C)[C@@H](O)[C@@H](N)[C@@H]2O)C[C@@H]2O[C@](O)(C[C@@H](O)C[C@@H](O)[C@@H](O)CC[C@@H](O)C[C@@H](O)CC(=O)O[C@H]1C)C[C@@H](O)[C@H]2C(=O)O` (stereo in doubt), the “activity, negative = inhibition” value is 12.7% [at 25.6 µM] (inactive). As to `COc1ccc(NC(=O)COC(=O)c2c(-c3ccccc3)noc2C)cc1`, the AC50 is 7.08 µM (active). Still for that read-out and setting: to `CCS(=O)(=O)c1ccc(C(=O)Nc2ccccc2)c(Cl)c1Cl` belongs 5.01 µM (active).

On to `O=C(O)CCCCCNC(=O)c1ccncc1`, for which the “activity, negative = inhibition” value was -1.26% (inactive). Turning to `COc1cccc(N=Cc2c[nH][nH]c2=O)c1`, the AC50 is 14.1 µM (active). As for `CCC/C=C(\CCC)C(NC(=O)c1cccs1)c1ccc(C(F)(F)F)cc1` (configuration not stated), the AC50 is 2.51 µM (active). The same measure, in the same setting: to `CN1CCN(CCC=C2c3ccccc3Sc3ccc(S(=O)(=O)N(C)C)cc32)CC1` belongs 12.6 µM (active). On the same count and under the same terms, the result for `Cc1ccc(-c2ccc(/C=N/NC(=S)Nc3ccccc3)o2)cc1[N+](=O)[O-]` reads 7.08 µM (active).

Turning to `Cc1ccc(N=CC2=C(O)CC(c3ccco3)CC2=O)cc1` (configuration not stated), the “activity, negative = inhibition” value was -9.52% (inactive).

`C#CCn1c(S(=O)(=O)Cc2ccc(OC)cc2)nc(-c2ccccc2)c1-c1ccccc1`: the AC50 was 6.31 µM (active). On to `COc1cccc(C(=O)NNC2=CC(=O)CC(C)(C)C2)c1`, for which the activity, negative = inhibition was 3.39% [at 2.29 µM] (inactive). For the compound `Cc1c(C(=O)NN2CCN(C)CC2)cccc1[N+](=O)[O-]`, the “activity, negative = inhibition” value was -3.79% (inactive). With `O=S(=O)(Nc1cccnc1Cl)c1ccc2c(c1)OCCO2`, the activity, negative = inhibition is 7.34% [at 2.29 µM] (inactive). With `CC1(C)N=C(N)N=C(N)N1CCCCc1ccccc1`, the “activity, negative = inhibition” value was -18.8% [at 11.4 µM] (inactive).

As for `Cc1c(C(=O)O)oc2ccc(S(=O)(=O)NCc3ccc4c(c3)OCO4)cc12`, the AC50 is 15.8 µM (active). On the same count and under the same terms, the result for `CC(=O)NCCNc1nc(-c2c(C)noc2C)nc2ccccc12` reads 15.8 µM (active). Regarding `O=C(Nc1cccc(F)c1)N1CCCC2(CCN(C(=O)c3cc(C(F)(F)F)cc(C(F)(F)F)c3)CC2)C1`, the concentration at half-maximal activity (AC50) was 12.6 µM (active). On to `CCCCN1C(=O)CN(CCc2ccccc2)C(=O)C1c1ccc(OC)cc1` (configuration not stated), for which the AC50 was 7.94 µM (active). With `Cc1cc(C)n(-c2nc(Nc3ccccc3C)nc(-n3nc(C)cc3C)n2)n1`, the concentration at half-maximal activity (AC50) is 7.94 µM (active). As to `COc1ccccc1CNc1nc(-c2ccc3c(c2)OCO3)nc2ccccc12`, the concentration at half-maximal activity (AC50) was 1.26 µM (active). Regarding `COc1ccc(C(=O)NNC(=O)Cc2ccc(-c3ccccc3)cc2)cc1OC`, the AC50 is 6.31 µM (active).

The term AC50 denotes the concentration giving half of the maximal activity seen.
